Results published in ChEMBL document CHEMBL3988442, “University of Dundee, Small-Polar-MMV Screening Library” (2021).
For part of these data: Entries with a potency or affinity are not part of this list.

Experiments:
Set-up in all cases: scale not given: direction of the effect not stated beside the values
[1] = molecular target: Protein translocase subunit SecA (Escherichia coli (strain K12)) (UniProt P10408); assay: Assay to Identify E. coli SecA ATPase Inhibitors; type: functional; settings: 30 µM
Protein translocase subunit SecA (Escherichia coli (strain K12)), sequence (P10408 whole entry): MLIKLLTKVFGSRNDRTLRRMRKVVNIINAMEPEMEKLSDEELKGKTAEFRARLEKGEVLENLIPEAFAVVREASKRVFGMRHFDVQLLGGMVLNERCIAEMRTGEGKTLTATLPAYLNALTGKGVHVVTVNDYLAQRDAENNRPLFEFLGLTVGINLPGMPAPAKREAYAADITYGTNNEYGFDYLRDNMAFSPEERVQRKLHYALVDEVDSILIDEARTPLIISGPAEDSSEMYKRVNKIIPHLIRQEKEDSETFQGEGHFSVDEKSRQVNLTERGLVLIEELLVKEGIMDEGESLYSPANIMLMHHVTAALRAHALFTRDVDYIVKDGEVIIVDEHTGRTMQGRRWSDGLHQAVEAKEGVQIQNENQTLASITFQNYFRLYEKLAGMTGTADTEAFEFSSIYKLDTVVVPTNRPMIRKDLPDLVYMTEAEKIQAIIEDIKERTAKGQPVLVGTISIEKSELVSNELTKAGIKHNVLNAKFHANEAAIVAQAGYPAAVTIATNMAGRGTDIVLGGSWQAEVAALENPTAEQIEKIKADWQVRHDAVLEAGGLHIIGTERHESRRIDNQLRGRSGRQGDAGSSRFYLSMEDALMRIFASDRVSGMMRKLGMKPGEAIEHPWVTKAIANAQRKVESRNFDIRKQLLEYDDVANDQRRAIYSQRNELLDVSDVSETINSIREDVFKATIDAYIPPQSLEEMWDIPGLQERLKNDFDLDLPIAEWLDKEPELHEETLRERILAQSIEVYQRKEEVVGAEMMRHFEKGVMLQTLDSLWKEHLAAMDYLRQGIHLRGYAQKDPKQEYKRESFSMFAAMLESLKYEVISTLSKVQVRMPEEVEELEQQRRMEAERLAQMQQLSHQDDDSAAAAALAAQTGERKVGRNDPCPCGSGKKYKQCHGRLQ

[2] = molecular target: T1, Ubiquitin-activating enzyme e1, putative (Leishmania donovani (strain BPK282A1)) (UniProt E9BSI1); assay: Leishmania donovani Ubiquitin Activating Enzyme (LdE1); type: functional; settings: 30 µM
T1 sequence (whole entry): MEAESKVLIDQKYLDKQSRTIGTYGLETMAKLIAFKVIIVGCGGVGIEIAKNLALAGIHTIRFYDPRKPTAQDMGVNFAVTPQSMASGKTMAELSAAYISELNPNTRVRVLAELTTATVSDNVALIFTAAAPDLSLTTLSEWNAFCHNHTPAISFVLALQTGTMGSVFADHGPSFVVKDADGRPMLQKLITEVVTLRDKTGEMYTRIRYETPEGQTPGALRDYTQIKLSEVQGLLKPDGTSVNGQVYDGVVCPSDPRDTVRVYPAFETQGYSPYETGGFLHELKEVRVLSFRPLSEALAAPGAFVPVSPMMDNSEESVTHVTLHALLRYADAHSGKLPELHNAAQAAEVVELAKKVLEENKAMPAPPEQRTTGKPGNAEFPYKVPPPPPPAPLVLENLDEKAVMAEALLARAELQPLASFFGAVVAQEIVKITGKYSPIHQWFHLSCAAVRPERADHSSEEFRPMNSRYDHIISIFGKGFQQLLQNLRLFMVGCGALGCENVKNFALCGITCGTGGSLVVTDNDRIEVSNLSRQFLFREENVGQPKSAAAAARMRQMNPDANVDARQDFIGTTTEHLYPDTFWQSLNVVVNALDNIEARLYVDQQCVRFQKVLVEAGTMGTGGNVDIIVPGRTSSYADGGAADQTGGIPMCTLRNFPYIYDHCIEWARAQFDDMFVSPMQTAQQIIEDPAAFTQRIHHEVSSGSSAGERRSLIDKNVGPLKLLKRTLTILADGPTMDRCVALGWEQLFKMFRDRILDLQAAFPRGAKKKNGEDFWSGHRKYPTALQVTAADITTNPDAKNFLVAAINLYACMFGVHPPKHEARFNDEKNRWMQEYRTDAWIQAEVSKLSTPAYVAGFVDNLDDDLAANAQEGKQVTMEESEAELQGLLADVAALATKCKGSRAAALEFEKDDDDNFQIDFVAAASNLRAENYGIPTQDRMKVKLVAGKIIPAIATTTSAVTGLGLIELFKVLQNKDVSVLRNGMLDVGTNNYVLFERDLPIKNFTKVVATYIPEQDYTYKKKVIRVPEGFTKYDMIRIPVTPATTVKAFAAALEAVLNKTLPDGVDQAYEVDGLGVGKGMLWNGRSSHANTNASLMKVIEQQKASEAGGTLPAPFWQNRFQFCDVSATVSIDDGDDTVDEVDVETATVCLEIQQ

[3] = molecular target: AMP-activated protein kinase, AMPK (Homo sapiens) (UniProt P54646+O43741+P54619+Q9UGJ0+Q9Y478+Q13131+Q9UGI9); assay: AMP-dependent Kinase enzyme assay. An in vitro enzyme assay that detects ADP turnover that is directly proportional to AMPK activity. This uses naive AMPK that is activated during the assay with MK-8722; type: functional; settings: 30 µM
[4] = molecular target: Sialic acid-binding Ig-like lectin 9 (Homo sapiens) (UniProt Q9Y336); assay: Hs-Siglec9 ALPHAscreen SOP 20170721; settings: 10 µM
Sialic acid-binding Ig-like lectin 9 (Homo sapiens), sequence (Q9Y336 whole entry): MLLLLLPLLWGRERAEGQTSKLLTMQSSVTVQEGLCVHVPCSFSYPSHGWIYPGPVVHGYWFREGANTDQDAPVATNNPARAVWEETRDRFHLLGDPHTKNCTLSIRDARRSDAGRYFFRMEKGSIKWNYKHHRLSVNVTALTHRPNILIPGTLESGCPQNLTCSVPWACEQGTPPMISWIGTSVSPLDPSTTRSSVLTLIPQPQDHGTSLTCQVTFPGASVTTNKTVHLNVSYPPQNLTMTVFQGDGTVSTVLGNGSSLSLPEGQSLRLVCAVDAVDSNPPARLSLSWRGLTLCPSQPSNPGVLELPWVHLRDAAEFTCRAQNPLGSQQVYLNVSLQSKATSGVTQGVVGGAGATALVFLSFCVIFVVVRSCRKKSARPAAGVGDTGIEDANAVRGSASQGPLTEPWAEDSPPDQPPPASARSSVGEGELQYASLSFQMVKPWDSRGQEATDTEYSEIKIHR

Trypanosoma cruzi = assay: Trypanosoma cruzi phosphomannomutase and mannose-1-phosphate guanylyltransferase assay; type: functional; settings: 10 µM
[5] = molecular target: T2, Arginase-2, mitochondrial (Homo sapiens) (UniProt P78540); assay: in vitro enzyme assay to detect the production of urea directly proportional to the activity of Arginase II; type: functional; settings: 33.3 µM; note: in the data most compounds retested in dose-response had high values
T2 sequence (whole entry): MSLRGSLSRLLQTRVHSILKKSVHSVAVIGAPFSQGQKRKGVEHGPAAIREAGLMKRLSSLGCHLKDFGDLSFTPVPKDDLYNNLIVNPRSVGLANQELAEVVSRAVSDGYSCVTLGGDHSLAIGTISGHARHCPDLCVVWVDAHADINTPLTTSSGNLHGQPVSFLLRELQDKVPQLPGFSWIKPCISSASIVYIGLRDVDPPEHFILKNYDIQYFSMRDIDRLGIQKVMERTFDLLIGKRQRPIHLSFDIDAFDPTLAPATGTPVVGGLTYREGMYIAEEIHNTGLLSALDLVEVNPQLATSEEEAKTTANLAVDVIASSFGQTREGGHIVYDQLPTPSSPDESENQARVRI

[6] = molecular target: T3, Proteasome subunit beta (Trypanosoma cruzi) (UniProt O96673); assay: Trypanosoma cruzi proteasome chymotrypsin-like activity (TcProtChymo) assay.; note: in the data most compounds retested in dose-response had high values; type: functional; settings: 9.37 µM
T3 sequence (whole entry): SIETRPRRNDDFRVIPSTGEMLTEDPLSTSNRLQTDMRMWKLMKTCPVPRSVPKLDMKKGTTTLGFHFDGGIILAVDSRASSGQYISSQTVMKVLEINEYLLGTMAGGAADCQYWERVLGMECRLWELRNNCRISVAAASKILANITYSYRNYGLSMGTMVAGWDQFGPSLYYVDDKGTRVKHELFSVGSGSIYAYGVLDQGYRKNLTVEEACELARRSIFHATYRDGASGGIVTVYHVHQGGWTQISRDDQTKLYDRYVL

Homo sapiens = species on record: Homo sapiens; assay: To identify inhibition of the IFN signalling (Jak-Stat) pathway via expression of an eGFP reporter gene under the control of an IFN-stimulated response element (ISRE) containing MxA promoter.; type: functional; settings: 30 µM
[7] = molecular target: T4, Tyrosyl-tRNA synthetase, putative (Trypanosoma cruzi (strain CL Brener)) (UniProt Q4DSP6); assay: Trypanosoma cruzi tyrosyl tRNA synthetase (TcYRS) _High Tyrosine SOP; type: functional; settings: 30 µM; note: in the data most compounds retested in dose-response had high values
T4 sequence (whole entry): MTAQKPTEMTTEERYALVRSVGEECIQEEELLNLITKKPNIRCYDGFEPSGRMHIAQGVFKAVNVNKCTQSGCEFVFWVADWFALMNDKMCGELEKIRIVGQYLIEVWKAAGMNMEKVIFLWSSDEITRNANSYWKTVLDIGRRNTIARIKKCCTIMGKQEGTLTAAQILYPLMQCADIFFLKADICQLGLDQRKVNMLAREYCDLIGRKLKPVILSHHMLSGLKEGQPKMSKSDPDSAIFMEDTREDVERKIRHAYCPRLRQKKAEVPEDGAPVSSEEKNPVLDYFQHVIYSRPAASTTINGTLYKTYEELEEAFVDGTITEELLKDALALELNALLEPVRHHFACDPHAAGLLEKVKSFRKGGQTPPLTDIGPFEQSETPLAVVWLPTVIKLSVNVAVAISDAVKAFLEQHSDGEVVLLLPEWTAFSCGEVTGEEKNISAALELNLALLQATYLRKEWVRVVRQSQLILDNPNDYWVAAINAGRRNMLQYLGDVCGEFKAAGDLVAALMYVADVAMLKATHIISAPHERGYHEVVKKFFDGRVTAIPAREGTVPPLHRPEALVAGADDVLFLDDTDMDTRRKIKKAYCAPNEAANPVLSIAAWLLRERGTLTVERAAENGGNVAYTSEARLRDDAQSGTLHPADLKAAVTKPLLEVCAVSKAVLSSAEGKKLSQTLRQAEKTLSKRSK

[8] = molecular target: T4, Tyrosyl-tRNA synthetase, putative (Trypanosoma cruzi (strain CL Brener)); assay: Trypanosoma cruzi tyrosyl tRNA synthetase (TcYRS) SOP; type: functional; settings: 30 µM
[9] = molecular target: Chromo domain-containing protein 1 (Saccharomyces cerevisiae (strain ATCC 204508 / S288c) (Baker's yeast)) (UniProt P32657); assay: ScCHD-1 Enzyme Inhibition Assay; type: functional; settings: 30 µM; note: in the data most compounds retested in dose-response had high values
Chromo domain-containing protein 1 (Saccharomyces cerevisiae (strain ATCC 204508 / S288c) (Baker's yeast)), sequence (P32657 whole entry, the tested form may be a part): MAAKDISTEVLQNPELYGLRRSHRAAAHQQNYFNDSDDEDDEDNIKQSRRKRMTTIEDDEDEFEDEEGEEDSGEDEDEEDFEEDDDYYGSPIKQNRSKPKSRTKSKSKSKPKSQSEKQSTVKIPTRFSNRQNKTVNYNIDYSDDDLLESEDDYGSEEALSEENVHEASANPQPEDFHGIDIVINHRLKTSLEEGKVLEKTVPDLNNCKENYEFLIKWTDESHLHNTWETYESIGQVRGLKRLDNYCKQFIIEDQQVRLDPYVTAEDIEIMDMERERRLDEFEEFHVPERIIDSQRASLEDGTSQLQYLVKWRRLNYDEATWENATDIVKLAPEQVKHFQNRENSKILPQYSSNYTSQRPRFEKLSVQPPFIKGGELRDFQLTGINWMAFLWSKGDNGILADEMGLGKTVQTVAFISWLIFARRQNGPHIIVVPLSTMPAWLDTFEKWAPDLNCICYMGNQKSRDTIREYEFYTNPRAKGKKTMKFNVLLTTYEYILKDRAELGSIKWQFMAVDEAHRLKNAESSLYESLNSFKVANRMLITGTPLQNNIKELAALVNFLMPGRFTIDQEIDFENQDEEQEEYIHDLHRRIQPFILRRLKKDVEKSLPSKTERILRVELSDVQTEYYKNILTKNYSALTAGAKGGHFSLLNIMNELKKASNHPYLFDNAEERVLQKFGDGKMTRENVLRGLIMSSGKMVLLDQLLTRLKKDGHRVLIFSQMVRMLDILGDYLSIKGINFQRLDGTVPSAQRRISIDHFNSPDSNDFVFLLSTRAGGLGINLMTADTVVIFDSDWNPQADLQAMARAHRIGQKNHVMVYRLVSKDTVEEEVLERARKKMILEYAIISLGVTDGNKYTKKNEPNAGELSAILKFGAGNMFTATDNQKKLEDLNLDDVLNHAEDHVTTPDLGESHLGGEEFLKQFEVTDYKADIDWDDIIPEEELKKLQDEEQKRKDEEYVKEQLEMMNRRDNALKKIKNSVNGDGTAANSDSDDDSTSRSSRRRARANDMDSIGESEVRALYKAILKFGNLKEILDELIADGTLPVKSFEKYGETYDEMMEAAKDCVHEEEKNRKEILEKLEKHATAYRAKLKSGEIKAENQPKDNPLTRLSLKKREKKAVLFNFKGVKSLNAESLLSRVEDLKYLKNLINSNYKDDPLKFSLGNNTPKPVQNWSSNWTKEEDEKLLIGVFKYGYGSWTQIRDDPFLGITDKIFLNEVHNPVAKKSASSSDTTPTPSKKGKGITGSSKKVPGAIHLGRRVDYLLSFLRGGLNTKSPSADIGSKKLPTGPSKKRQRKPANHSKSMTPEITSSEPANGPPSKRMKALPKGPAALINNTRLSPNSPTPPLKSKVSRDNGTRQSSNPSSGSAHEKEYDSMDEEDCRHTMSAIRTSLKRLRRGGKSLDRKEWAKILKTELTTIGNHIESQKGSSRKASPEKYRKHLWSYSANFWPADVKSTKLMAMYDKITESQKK

SMILES	Percent Effect [1] [%]	Percent Effect [2] [%]	Percent Effect [3] [%]	Percent Effect [4] [%]	Percent Effect (Trypanosoma cruzi) [%]	Percent Effect [5] [%]	Percent Effect [6] [%]	Percent Effect (Homo sapiens) [%]	Percent Effect [7] [%]	Percent Effect [8] [%]	Percent Effect [9] [%]
CN(C)C(=O)N1CCN(Cc2noc(Cc3ccccc3)n2)CC1	-2.44	0	-1.46	6.32	-0.661	-2.28	-0.409	-0.594	2.46	-3.8	-2.99
Cc1cnn(C2CCCN(C(=O)c3ccnc(-n4ccnc4)c3)C2)c1 (stereo unspecified)	-2.31	8.86	2.83	0.259	-0.513	3.66	8.23	0.141	4.17	17.7	-27.2
COCCCC1CCCN(C(=O)CCc2cc(O)no2)C1 (stereo unspecified)	0.503	4.17	-6.36	2.98	1.46	13.2	18.2	12.3	8.42	15.4	-2.19
Cc1ccc(-c2nc(CN3CCN(S(=O)(=O)N(C)C)CC3)cs2)o1	1.85	3.8	3.49	-3.53	-3.79	1.94	20.9	43.8	8.33	12.7	-19.4
COc1ccc(C(CO)NC(=O)Nc2cccc(C#N)c2)cc1 (stereo unspecified)	-1.84	16.2	-2.87	19.4	3.86	-0.952	15.3	8.24	7.94	17.1	-9.96
CC(=O)N1CCO[C@@H]2CN(C(=O)c3cc(C)oc3C)CC[C@@H]2C1	-6.41	10.8	-31.2	-10.6	-1.07	0.319	7.75	19.1	0	0	-3.96
Cn1ncc2c1NC(=O)CC2c1ccccc1Cl (stereo unspecified)	-6.92	10.5	5.36	7.02	3.6	-5.92	6.62	16.4	1.06	5.2	-0.659
O=C(NCCNS(=O)(=O)c1ccc2c(c1)CCCC2)c1ccoc1	-4.38	13.3	-3.34	15.1	3.41	10.9	5.41	29.3	6.01	13.6	0.0598
CCn1cnnc1C1CCN(C(=O)C(OC)c2ccccc2)CC1 (stereo unspecified)	-2.02	18.2	6.32	-9.96	5.58	-1.05	17.9	-11	8.57	18.8	-17.7
O=C(NCCN1CCNCC1)c1nc2ccccc2c(=O)[nH]1	3.26	9.33	2.04	-5.44	-7.47	-10.7	12	-0.251	4.23	12.8	-7.33
O=C(O)C(c1ccc2c(c1)OCO2)N1CCC(C(=O)N2CCCC2)CC1 (stereo unspecified)	-6.55	0	-3.95	1.83	-5.36	-1.56	4.18	2.87	4.92	3.7	-5.45
O=C(Nc1cc(F)ccc1OCC1CCCO1)c1ccccn1 (stereo unspecified)	-2.56	2.6	23.7	12.2	3.04	3.16	0.242	2.47	2.86	9.41	-15.1
O=C(C[C@@H]1COC[C@H]2CN(Cc3ccc(F)cc3)C[C@@H]12)N1CCOCC1	-9.06	17.3	-1.45	-0.881	-3.73	-10.4	7.58	7.29	-2.12	-5.13	-10.9
c1csc(CN2CCO[C@H]3[C@H](OCCN4CCCC4)CC[C@@H]32)n1	-4.05	7.79	0.971	16	-0.885	-57.9	8.15	10.2	2.15	11.1	-0.273
O=C(c1ccc[nH]1)N1CCC(c2nccn2Cc2ccncc2)CC1	-3.39	13.7	-1.71	5.74	7.05	14.1	8.7	11.4	5.38	10	-6.61
O=C1CC(c2ccc(C(=O)O)cc2)c2ncn(-c3cccc(F)c3)c2N1 (stereo unspecified)	-3.41	9.33	-61.2	-4.05	-4.13	7.57	13.3	-9.89	10.6	15.4	-7.23
CN(C)c1ccc(CN(CCCn2ccnc2)Cc2c[nH]cn2)cc1	-6.31	17.6	-10.4	5.43	3.16	-6.26	12.5	8.69	8.6	19.5	-30.5
Cc1ncsc1C(=O)NCc1cccs1	0.275	16.2	-1.61	5.83	0.464	0.185	14	21.8	6.93	23.2	-4.46
O=C(O)[C@@H]1CN(C(=O)c2cc(C3CC3)n[nH]2)C[C@H]1c1cccc(F)c1	-3.18	16.4	-3.35	7.52	2.98	-7.58	14.5	-4.38	3.12	21	-6.55
O=C(c1cn(-c2cc(N3CCSCC3)ncn2)cn1)N1CCSCC1	-2.69	8.22	-3.54	-3.87	6.27	-1.82	24	-3.38	7.53	15	-3.99
CCn1nnc2c1C(COC)CN(Cc1ccsc1)C2 (stereo unspecified)	-6.4	5.41	1.42	-2.12	-5.77	-2.73	10.2	-14.5	2.15	3.7	-3.53
